Measurements taken from PubChem BioAssay (NCATS).
Records with an inconclusive call do not appear. Activity calls are given as the source filed them. Unless noted, calls come from the whole dose curve; as a rule, active = well fitted curve in the direction sought with a large enough effect; inconclusive = small, poorly fitted or top-dose-only effect, or another doubt; inactive = no such curve, though single readings can be large; an effect the other way counts as inactive or inconclusive.

Columns and labels:
[1] = Confirmation and Secondary Assay for Modulators of Hemoglobin Beta Chain Splicing at IVS2 654 locus (AID 910);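 note: per-well total GFP intensity by laser scanning cytometry after 2-day treatment; % of control where 0% means no effect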
Summary of the method: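 HeLa cells stably carrying EGFP interrupted by mutant beta-globin IVS2-654 intron (CMV-driven) were treated with compound for 2 days at 37C; corrected splicing was scored as total peak GFP intensity per well (488 nm excitation, 500-520 nm emission).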

[2] = Confirmation and Secondary Assay for Modulators of Hemoglobin Beta Chain Splicing at IVS2 705 locus (AID 930);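 note: HeLa cells stably expressing the EGFP-705 splicing reporter; GFP fluorescence per well restored by corrected splicing of the IVS2-705 intron in EGFP; series mostly up to about 46 µM; % of control where 0% means no effect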
Summary of the method: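 Per-well GFP, captured at 1 x 8 µm resolution with 488 nm excitation, served as the read-out for HeLa EGFP-705 cells incubated 2 days with test compound versus DMSO.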

[3] = Cell Viability - LYMP2-001 (AID 921);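 note: series mostly up to about 92 µM; 0% = DMSO only and full inhibition = tetraoctylammonium bromide control wells; nearly all actives have a fitted effect of over 70% in size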
Summary of the method: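 CellTiter-Glo luminescence (intracellular ATP) after 24 hr compound exposure at 37 C, 2500 lymphoblastoid cells/well in complete medium. AC50 fitted with standard Hill equation; tetraoctylammonium bromide positive control.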

[4] = MultiTox-Fluor Cytotoxicity Assay - LYMP1-001 - Dead Cells (AID 946);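 note: cells exposed to compound for 16 h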
Summary of the method: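 Seed 2500 LYMP1-001 cells/well, incubate 5 hr at 37 C; add compound, 16 hr at 37 C; add MultiTox-Fluor reagent, 60 min RT; read dead-cell fluorescence Ex/Em=485/520. Normalize to DMSO and 15 uM tetraoctylammonium bromide.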

[5] = Cell Viability - LYMP1-002 - Assay at 16 hr (AID 948);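 note: 0% = DMSO alone and full effect = 92 µM tetraoctylammonium bromide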
Summary of the method: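 LYMP1-002 human lymphoblastoid cells, 2500/well; 5 hr 37 C; cpd 16 hr 37 C; CellTiter-Glo 30 min RT; luminescence (ATP). Concentration-response, Hill-fit AC50. Pos ctrl tetraoctylammonium bromide.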

[6] = MultiTox-Fluor Cytotoxicity Assay - LYMP1-002 - Live Cells (AID 955);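 note: cells exposed to compound for 16 hours; % is set by controls: 0 for no effect and ±100 for the full control effect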
Summary of the method: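 Human lymphoblastoid LYMP1-002 cells, 2500/well, treated 16 h at 37 C in complete medium. Live-cell protease activity via GF-AFC fluorescence (Ex/Em 405/510) after 60 min reagent incubation; AC50 from Hill fits.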

[7] = MultiTox-Fluor Cytotoxicity Assay - LYMP1-002 - Dead Cells (AID 960);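 note: cells exposed to compound for 16 h at 37 °C; nearly all actives have a fitted effect of over 60% in size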
Summary of the method: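 Human lymphoblastoid LYMP1-002 cells, 2500/well, treated 16 h at 37 C; dead-cell protease cleavage of bis-AAF-R110 read by fluorescence (485/520); normalized to DMSO and 15 uM tetraoctylammonium bromide; AC50 from Hill fit.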

[8] = MultiTox-Fluor Cytotoxicity Assay - LYMP1-003 - Dead Cells (AID 961);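 note: cells exposed to compound for 16 h at 37 °C; nearly all actives have a fitted effect of over 70% in size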
Summary of the method: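 LYMP1-003 lymphoblastoid, 2500 cells/well, 5 hr settle then 16 hr cpd at 37 C; MultiTox-Fluor reagent 60 min RT; Ex/Em 485/520 dead-cell signal; norm. DMSO = 0%, 15 uM tetraoctylammonium bromide = 100%; Hill AC50.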

[9] = MultiTox-Fluor Cytotoxicity Assay - LYMP1-003 - Live Cells (AID 962);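 note: cells exposed to compound for 16 hours at 37 °C; 0% = DMSO only and full loss = 92 µM tetraoctylammonium bromide; cytotoxic hits lower the live-cell protease signal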
Summary of the method: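 LYMP1-003 lymphoblastoid cells, 2500/well in complete medium, treated 16 h at 37 C; live-cell protease cleavage of GF-AFC read by fluorescence (Ex/Em 405/510) after 60 min reagent; AC50 from Hill fits of concentration-response.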

[10] = Cell Viability - LYMP1-003 - Assay at 24 hr (AID 963);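 note: plate controls were DMSO only for no effect and tetraoctylammonium bromide positive control for full effect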
Summary of the method: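 Human lymphoblastoid LYMP1-003 cells, 2500/well, treated 24 h at 37 C in complete medium. Viability read as intracellular ATP by CellTiter-Glo luminescence after 30 min at room temperature; AC50 from Hill-equation fits of qHTS concentration-response.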

[11] = Cell Viability - LYMP1-003 - Assay at 40 hr (AID 964); note: series mostly up to about 92 µM; % is set by controls: 0 for no effect and ±100 for the full control effect; nearly all actives have a fitted effect of over 60% in size
Summary of the method: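 LYMP1-003 human lymphoblastoid cells, 2500/well, preincubated 5 h at 37 C, then treated with compound for 40 h at 37 C. Intracellular ATP read by CellTiter-Glo luminescence after 30 min at room temperature; AC50 from Hill-equation fits.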

[12] = Cell Viability - LYMP2-003 (AID 965);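 note: cells exposed to compounds for 24 h before reading; 0% = DMSO only and full effect = 92 µM tetraoctylammonium bromide; nearly all actives have a fitted effect of over 50% in size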
Summary of the method: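 CellTiter-Glo luminescence (cellular ATP) after 24 h compound exposure at 37 C in complete medium; 2500 cells/well, 5 h settling beforehand. Concentration-response fitted to standard Hill equation for AC50. Tetraoctylammonium bromide served as positive control.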

[13] = Cell Viability - LYMP2-004 (AID 966);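 note: plate controls were DMSO only for no effect and tetraoctylammonium bromide control for full effect; nearly all actives have a fitted effect of over 65% in size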
Summary of the method: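 Lymphoblastoid LYMP2-004 cells, 2500 per well, were preincubated for 5 hr and then treated with compound for 24 h at 37 C in complete medium. Viability was read as cellular ATP by CellTiter-Glo luminescence, and AC50 values were taken from Hill fits to concentration-response data.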

[14] = molecular target: Cytochrome P450 2C19 (Homo sapiens) (UniProt P33261); experiment: qHTS Assay for Inhibitors and Substrates of Cytochrome P450 2C19 (AID 899); note: % is set by controls: 0 for no effect and ±100 for the full control effect; nearly all actives have a fitted effect of over 60% in size
Summary of the method: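 NADPH-dependent conversion of Luciferin-H EGE (10uM, at KM) by 5nM enzyme in 50mM KPO4, 60 min at 37C following 10 min compound preincubation. Stopped with luciferin detection buffer; luminescence read after 20 min.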

[15] = qHTS Assay for Identification of Small Molecule Agonists for Hypoxia Response Element Signaling Pathway (AID 914; active = well fitted activation curve with a large enough effect in the signal ratio, with a control signal flat, not every such curve was filed as active; the % refers to the signal ratio; note: % of control where 0% means no effect); settings: ME-180 (cervical carcinoma) HRE-bla reporter, beta-lactamase ratio, CoCl2, 17 h; hits give high values
Summary of the method: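 In Opti-MEM containing 0.5% dialyzed FBS and 10 mM HEPES, ME-180 HRE-bla cells received a compound titration and EC50 CoCl2. They were incubated 17 hours, then CCF4-loaded 2.5 hours at room temperature before ratio reading.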

Sequence of Cytochrome P450 2C19 (Homo sapiens) (P33261 whole entry, looked up): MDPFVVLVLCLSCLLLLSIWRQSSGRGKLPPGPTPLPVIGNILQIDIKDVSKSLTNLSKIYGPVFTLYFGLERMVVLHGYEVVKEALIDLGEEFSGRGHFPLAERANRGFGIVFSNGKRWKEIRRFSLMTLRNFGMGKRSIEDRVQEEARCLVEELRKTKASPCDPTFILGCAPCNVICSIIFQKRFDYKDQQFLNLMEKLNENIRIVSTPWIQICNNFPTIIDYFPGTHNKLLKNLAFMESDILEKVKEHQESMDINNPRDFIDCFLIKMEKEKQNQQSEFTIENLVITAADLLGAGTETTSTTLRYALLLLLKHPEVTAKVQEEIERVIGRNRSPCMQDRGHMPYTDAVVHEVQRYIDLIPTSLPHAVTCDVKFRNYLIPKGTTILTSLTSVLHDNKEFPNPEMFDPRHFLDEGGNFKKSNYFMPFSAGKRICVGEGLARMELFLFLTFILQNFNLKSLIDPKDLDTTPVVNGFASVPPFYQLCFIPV

Cc1c(NC(=O)c2cccnc2)c(=O)n(-c2ccccc2)n1C
inactive: outcome [1] | outcome [2]

Cn1c(=O)c2c(ncn2CCO)n(C)c1=O
inactive: outcome [1] | outcome [2]

CC(N)CCCC(C)(C)O (configuration not stated)
inactive: outcome [1] | outcome [2]

CCCCOC(=O)c1ccc(N)cc1
inactive: outcome [1] | outcome [3] | outcome [2] | outcome [4] | outcome [5] | outcome [6] | outcome [7] | outcome [8] | outcome [9] | outcome [10] | outcome [11] | outcome [12] | outcome [13]

C[C@@H]1CCC[C@H](C)N1
inactive: Potency [14]

Cc1cc(C)nc(NS(=O)(=O)c2ccc(N)cc2)n1
inactive: outcome [1] | activation [15] -4.03% | outcome [3] | outcome [2] | outcome [4] | outcome [5] | outcome [6] | outcome [7] | outcome [8] | outcome [9] | outcome [10] | outcome [11] | outcome [12] | outcome [13]

CCN(CC)C(=O)c1cccc(C)c1
inactive: outcome [1] | outcome [3] | outcome [2] | outcome [4] | outcome [5] | outcome [6] | outcome [7] | outcome [8] | outcome [9] | outcome [10] | outcome [11] | outcome [12] | outcome [13]

Cc1cc(NC(=O)C2=C(O)c3ccccc3S(=O)(=O)N2C)no1
inactive: outcome [1] | outcome [2]

COc1ccccc1OCC(O)CO (configuration not stated)
inactive: outcome [1] | outcome [2]

OC(CCN1CCCC1)(c1ccccc1)C1CCCCC1 (configuration not stated)
inactive: outcome [1] | outcome [2]

COc1ccc(NS(=O)(=O)c2ccc(N)cc2)nn1
inactive: outcome [1] | outcome [2]

Cc1c(NC(C)C)c(=O)n(-c2ccccc2)n1C
inactive: outcome [1] | outcome [2]

C/C=C/C(=O)N(CC)c1ccccc1C
inactive: outcome [1] | outcome [2]

Cc1cc(=O)[nH]c(=S)[nH]1
inactive: outcome [1] | outcome [3] | outcome [2] | outcome [4] | outcome [5] | outcome [6] | outcome [7] | outcome [8] | outcome [9] | outcome [10] | outcome [11] | outcome [12] | outcome [13]
